# High-throughput results as filed in PubChem.
# Cycloheximide cs = counter-screen hit for Shiga toxin inhibitors, cycloheximide; cell reporter, cycloheximide protein synthesis inhibition counterscreen; max response, %; actives 12% (n = 300,000); in the data active = max response mostly above about 13%, no sharp cut-off; inactive = mostly below about 14%; also: read at 38.3 µM for the half of the compounds with a filed dose; 0% is about no effect
# Pf growth 96h = P. falciparum growth inhibition at 96 hour, primary screen for plastid delayed-death inhibitors. P. falciparum luciferase reporter growth, 96 h. Potency, µM (titrated, usually from 28.7 µM), inactives show at the top dose activity change, negative = inhibition, actives largely listed as inhibitors. actives 6.9% (n = 320,000); also: potency is read from the fitted curve at half-maximal effect; % is scaled to controls: 0 for no effect and ±100 for the full control effect
#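 Infected RBCs, 2% Hct / 0.05% parasitemia final; luciferase-reporter P. falciparum; cpd 96 h, 37 C, 5% CO2; luciferase detection reagent; luminescence.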
# Pf growth 48h = P. falciparum growth inhibition at 48 hours (one generation); P. falciparum luciferase growth in erythrocytes, 48 h; Potency, µM (doses to about 28.7 µM), without a hit: top-dose activity change, negative = inhibition, actives largely listed as inhibitors; actives 5.9% (n = 310,000); AID 504832; also: potency is read from the fitted curve at half-maximal effect; % is scaled to controls: 0 for no effect and ±100 for the full control effect
#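 First compound was added to culture medium, then infected red cells at 0.1% parasitemia and 2% hematocrit (final). After incubation at 37 C under 5% CO2, luciferase detection reagent was dispensed and light output recorded.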
# Shiga inhibitor = blocks Shiga toxin action in Vero cells | Vero cells, Shiga toxin protein synthesis inhibition reporter | inhibition, % at 38.7 µM | actives 9.2% (n = 290,000); in the data active = inhibition mostly above about 28%, no sharp cut-off; inactive = mostly below about 43%; also: 0% is about no effect
# An asterisk follows results filed as active; ? = inconclusive; · = not tested or not shown; [ ] = dose if it differs, or a comment. Hits are enriched below; roughly 21% of the tested compounds scored in any of these assays. Unless noted, calls follow the shape of the dose curve; as a rule, active = well fitted inhibition curve with a large enough effect; inconclusive = small, poorly fitted or top-dose-only effect, or another doubt; inactive = no such curve, though single readings can be large or run the other way.
SMILES,Cycloheximide cs,Pf growth 96h,Pf growth 48h,Shiga inhibitor
CCCCC(=O)NC(c1ccccc1Cl)c1ccc2cccnc2c1O (stereo unspecified),-2,120%,2.3µM*,7
C=CCn1c(C)cc(C(=O)CSc2nc3ccccc3[nH]2)c1C,34*,24%,-79%,69*
Cc1c(C)c2c(OCC(=O)NCc3cccnc3)cc3c(c2oc1=O)CCC(C)(C)O3,-1,?,-8%,-3
Cc1cccc(N(Cc2ccccc2)C(=O)CN2C(=O)NC3(CCCCC3C)C2=O)c1 (stereo unspecified),·,12µM*,?,·
Nc1nonc1-n1nnc(C(=O)N/N=C/c2cccc(Cl)c2)c1-c1ccc2c(c1)OCO2,-1,0.033µM*,0.074µM*,-1
Cc1ccc(C(=O)n2cnc3ccccc32)cc1C,6,44%,25%,21
O=C1c2ccccc2NC(c2ccccc2)N1c1ccc(O)cc1 (stereo unspecified),-2,-23%,2%,36
COc1ccccc1NC(=O)C(=O)NCC(c1ccco1)N1CCc2ccccc21 (stereo unspecified),·,?,12µM*,·
COc1cc(/C=N/Nc2nc(N3CCCC3)nc(N3CCCC3)n2)ccc1OCc1ccccc1F,10,?,?,40
COC(=O)c1cc(NC(=O)C2COc3ccccc3O2)cc(C(=O)OC)c1 (stereo unspecified),-1,·,?,17
Cc1nc(-c2ccc(C#N)cc2)cs1,11,-1%,2%,4
Fc1ccc(Nc2nc(NCc3ccco3)c3ccccc3n2)cc1,30*,?,0.37µM*,67*
COc1cc2nc(SCc3ccc(C(F)(F)F)cc3)n(Cc3cccs3)c(=N)c2cc1OC,-1,0%,?,-12
CC(O)c1nc2ccccc2n1CC(=O)Nc1ccc2c(c1)OCCO2 (stereo unspecified),27*,28%,51%,27
O=c1c2c(ncn2C2CCCC2)n(Cc2ccccc2)c(=O)n1CCOc1ccc(Br)cc1,1,13µM*,13µM*,-5
COc1ccc(N=Cc2sc(O)c3ccccc23)cc1,66*,-21%,-91%,87*
CC(C)(C)n1nnnc1C(c1cccnc1)N(Cc1ccccc1)Cc1cccs1 (stereo unspecified),0,0.17µM*,0.83µM*,-12
COc1ccc(C(=O)NCc2ccc3[nH]c(C)cc3c2)cc1OC,-1,?,-17%,-8
CCCc1cc(C(=O)Nc2cccnc2Cl)no1,55*,12µM*,·,59*
O=C(Nc1ccc(F)cc1)C1CCCN(S(=O)(=O)c2ccc3[nH]c(=O)ccc3c2)C1 (stereo unspecified),-1,?,?,4
CC(C)(C)NC(=O)C(c1ccc(O)cc1)N(C(=O)Cn1nnc(-c2ccc(F)cc2)n1)c1ccccc1F (stereo unspecified),-5,?,12µM*,-17
CCN(CC)c1ccc(N)cc1,·,?,1.9µM*,·
Cc1cc(SCC(=O)OCC(=O)N(CCC#N)c2ccccc2)nc2ccccc12,·,-2%,5%,·
COC(=O)N1c2ccccc2CCc2ccccc21,-2,36%,7.4µM*,-5
O=C(Nc1cccc(-c2nnc(-c3ccccc3)o2)c1)C1CC1,27,34%[1.15 µM],?,28
SMILES,Cycloheximide cs,Pf growth 96h,Pf growth 48h,Shiga inhibitor
CNC(=O)N(O)C1N(c2ccccc2)C(=S)SC1(C)C (stereo unspecified),7,2.1µM*,0%,-9
CC(=O)Oc1ccc(C(=O)[C@H]2[C@H]3C(=O)N(c4ccc5ccccc5c4)C(=O)[C@H]3[C@@H]3C=CC=NN32)cc1,37*,219%,26%,41
Cc1ccc([N+](=O)[O-])cc1NC(=O)CN1CCC(C)CC1,-2,-5%,1%,-14
CC(=O)c1ccccc1NC(=O)COC(=O)c1cc(C)oc1C,·,-8%,-1%,·
CCc1nn2c(NCCOC)cc(C)nc2c1-c1ccc(F)cc1,7,32%,?,16
O=C(/C=C/c1nc2ccccc2s1)N1CCCCCC1,35*,45%,356%,53*
CCOc1ccc(N2C(=O)c3cccnc3C2Nc2ccc(C)cc2)cc1 (stereo unspecified),12,1.7µM*,9.3µM*,-11
CCOC(=O)Nc1nc2ccccc2s1,31*,·,227%,66*
CC(C)Oc1cc(-n2c(=S)[nH]c3ccccc3c2=O)c(Cl)cc1Cl,-3,4.7µM*,5.9µM*,-10
COc1cc2c(cc1NC(=O)C(C)NCc1ccccc1)oc1ccccc12 (stereo unspecified),64*,?,?,76*
Cc1ccc(CNC(=O)CN2CCN(Cc3ccc(C)cc3)C2=O)cc1,-3,2.9µM*,·,-9
COc1ccc(C)c2sc(NNC(=O)COc3ccccc3)nc12,-2,45%,38%,-6
CC(=O)OC1OCCOC1NC(=S)Nc1cccc(C(F)(F)F)c1 (stereo unspecified),19*,23%,22%,66*
CCOc1cccc(/C=C/c2ccc3cccc(O)c3n2)c1OC,52*,?,?,93*
CCCCn1c(SCc2ccc(Cl)cc2)nc2c1c(=O)[nH]c(=O)n2C,0,2%,6.6µM*,0
Cc1ccc2c(CN3CC(C)CC(C)C3)cc(=O)oc2c1 (stereo unspecified),-3,1%,?,-4
CCc1ccccc1NC(=S)N(CCCN(C)C)Cc1cc2cc3c(cc2[nH]c1=O)OCO3,1,?,?,-15
CCSc1nc(=S)n(-c2ccccc2)c(C)c1C(C)=O,-4,-15%,·,-10
O=c1ccc2cc(O)c(O)cc2o1,-1,-26%,2%,-3
COc1ccc(/C=C/c2nnc(NC(=O)CC(C)C)s2)cc1,-2,5%,-16%,30
O=C(Nc1nnc(-c2ccc(Cl)cc2)o1)C1CCCCC1,-2,-89%,?,-8
CN(CC(=O)N1CCN(c2ccccn2)CC1)S(=O)(=O)c1cccc2nsnc12,-6,9.3µM*,-29%,-12
CCOc1cc(N2CCOCC2)c(OCC)cc1NS(=O)(=O)c1cc(NC(C)=O)ccc1OC,0,0%,20%,13
N/C(Cc1cccs1)=N\OC(=O)COc1ccc(Br)cc1,30*,·,16%,23
CCOC(=O)c1ccc(Oc2c(C)oc3cc(OS(C)(=O)=O)ccc3c2=O)cc1,-1,-21%,14%,14
SMILES,Cycloheximide cs,Pf growth 96h,Pf growth 48h,Shiga inhibitor
CCNc1nc(NC(C)C)nc(SCCOC(=O)c2ccccc2)n1,-3,3%,-12%,-10
Cc1ccc(C(=O)N2CC(=O)Nc3ccc(F)cc3C2c2ccccc2)cc1[N+](=O)[O-] (stereo unspecified),4,?,9.3µM*,-2
O=C(Nc1ccc(S(=O)(=O)NCc2ccco2)cc1)C1CCCCC1,14,22%,0%,1
CCC(C)N(CCNC(=O)c1ccc2c(c1)NC(=O)c1ccccc1S2)C1CCCCC1 (stereo unspecified),-4,?,1.9µM*,-3
CCOC(=O)CNC(=O)Nc1cc(C(C)(C)C)nn1-c1ccccc1,37*,32%,3%,-4
COc1ccc(N/N=C(/C(C)=O)N2CCCc3ccccc32)cc1,11,12µM*,4%,43
O=C(NC1CCCC1)C(c1ccccn1)N(Cc1ccc(F)cc1)C(=O)c1csnn1 (stereo unspecified),-4,25%,-25%,-7
COC(=O)C1=C(CS(=O)(=O)c2cc(Cl)ccc2OC)NC(=O)NC1c1ccc(O)c(OC)c1 (stereo unspecified),-5,?,6%,-6
O=C(Nc1ccc(Oc2cccnc2)cc1)c1ccccc1F,26*,88%,-13%,64
COc1cccc2cc(CC(=O)c3ccc(C)cc3C)c(=O)oc12,55*,-6%,-10%,73*
CCc1cccc(C)c1NC(=O)c1ccc2nc(N3CCOCC3)sc2c1,1,3%,-17%,-7
